Experiment in all cases: DAPPL (digital affinity profiling via proximity ligation, sequencing); 10 mM Tris-HCl pH 7.5, 50 mM NaCl, 1 mM DTT, 4% glycerol, room temperature, 30 min; GST-TFs on glutathione beads, 16-mer random dsDNA library, 0.1% formaldehyde crosslink after washing; high values mean tight binding
Assay [1] addresses T1, FEV (Homo sapiens, UniProt Q99581 1-238).
T1 sequence: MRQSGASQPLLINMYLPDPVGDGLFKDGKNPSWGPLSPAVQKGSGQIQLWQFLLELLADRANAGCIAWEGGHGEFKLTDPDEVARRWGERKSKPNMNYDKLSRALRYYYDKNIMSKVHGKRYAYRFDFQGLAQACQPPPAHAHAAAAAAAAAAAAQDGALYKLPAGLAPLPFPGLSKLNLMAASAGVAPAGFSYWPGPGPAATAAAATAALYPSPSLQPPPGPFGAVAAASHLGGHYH
To be noted: protein: recombinant; tags: N-terminal GST; dsDNA, one strand shown. The method, boiled down:
(§1)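 Human transcription factors carrying a GST fusion were produced in yeast, bound to glutathione beads, tagged with DNA barcodes and pooled together with a tag-only sample. Each pool was held with 200 nmole of a random double-stranded 16-mer DNA library in Tris/NaCl/DTT/glycerol buffer for 30 min at room temperature, then washed, crosslinked in 0.1% formaldehyde, proximity-ligated with BsaI/T4 ligase (1 h, 37 °C), PCR-amplified and sequenced on an Illumina NextSeq500. Binding signal is the read frequency of each hexamer for a given factor divided by its frequency in the tag-only sample.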

For assay [2], the target named is ETV5 (Homo sapiens, UniProt P41161 1-510). The settings on record: protein: recombinant; tags: N-terminal GST; dsDNA, one strand shown. The method, boiled down:
as §1

For assay [3], the target named is HSF1 (Homo sapiens, UniProt Q00613 1-529). The settings on record: protein: recombinant; tags: N-terminal GST; chain copies: 3; dsDNA, one strand shown. The method, boiled down:
as §1

In assay [4] the target is T2, SPIC (Homo sapiens, UniProt Q8N5J4 1-248).
T2 sequence: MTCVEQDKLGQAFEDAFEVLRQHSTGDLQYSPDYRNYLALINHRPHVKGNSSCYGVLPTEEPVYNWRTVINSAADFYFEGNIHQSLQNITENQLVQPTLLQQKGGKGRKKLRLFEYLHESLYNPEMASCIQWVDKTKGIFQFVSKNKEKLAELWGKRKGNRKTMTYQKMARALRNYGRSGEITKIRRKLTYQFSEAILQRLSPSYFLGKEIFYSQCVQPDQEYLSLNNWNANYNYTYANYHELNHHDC
To be noted: protein: recombinant; tags: N-terminal GST; dsDNA, one strand shown. The essentials: as §1

Assay [5] deals with ELF4 (Homo sapiens, UniProt Q99607 1-663). The settings on record: protein: recombinant; tags: N-terminal GST; dsDNA, one strand shown. The essentials: as §1
Sequence of ELF4 (Q99607 whole entry): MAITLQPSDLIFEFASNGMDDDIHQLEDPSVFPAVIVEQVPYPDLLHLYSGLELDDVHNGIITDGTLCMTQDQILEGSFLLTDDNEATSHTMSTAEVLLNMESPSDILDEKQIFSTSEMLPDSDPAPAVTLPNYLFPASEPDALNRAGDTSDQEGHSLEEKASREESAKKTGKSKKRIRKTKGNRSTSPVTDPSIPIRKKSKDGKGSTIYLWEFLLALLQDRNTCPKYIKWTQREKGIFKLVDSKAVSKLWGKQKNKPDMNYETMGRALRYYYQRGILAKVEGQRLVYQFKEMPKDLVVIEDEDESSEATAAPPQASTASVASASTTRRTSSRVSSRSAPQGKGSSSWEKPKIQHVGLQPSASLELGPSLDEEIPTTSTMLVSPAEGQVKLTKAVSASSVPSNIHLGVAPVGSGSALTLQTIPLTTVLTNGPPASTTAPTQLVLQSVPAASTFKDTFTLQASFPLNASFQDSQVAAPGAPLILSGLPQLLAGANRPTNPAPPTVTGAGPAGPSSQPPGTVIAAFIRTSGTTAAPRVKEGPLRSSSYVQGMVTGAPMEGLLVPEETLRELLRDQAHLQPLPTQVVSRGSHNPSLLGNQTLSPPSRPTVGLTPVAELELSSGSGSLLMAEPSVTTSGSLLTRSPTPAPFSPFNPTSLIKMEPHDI
Assay [6] deals with T3, ELK4 (Homo sapiens, UniProt P28324-2 1-405).
T3 sequence: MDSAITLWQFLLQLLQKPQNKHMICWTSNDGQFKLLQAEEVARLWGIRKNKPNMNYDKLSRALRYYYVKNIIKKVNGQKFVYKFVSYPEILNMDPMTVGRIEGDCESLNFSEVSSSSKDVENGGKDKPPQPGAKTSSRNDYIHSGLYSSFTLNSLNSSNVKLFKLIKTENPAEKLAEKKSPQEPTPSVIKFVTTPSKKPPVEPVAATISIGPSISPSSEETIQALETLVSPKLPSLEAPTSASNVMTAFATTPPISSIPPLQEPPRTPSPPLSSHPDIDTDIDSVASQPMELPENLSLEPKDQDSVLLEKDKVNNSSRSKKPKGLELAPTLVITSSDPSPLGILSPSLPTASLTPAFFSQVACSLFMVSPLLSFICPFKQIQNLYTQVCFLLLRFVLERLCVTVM
To be noted: protein: recombinant; tags: N-terminal GST; dsDNA, one strand shown. The method, boiled down: as §1

Assay [7] deals with T4, ETV2 (Homo sapiens, UniProt O00321 1-342).
T4 sequence: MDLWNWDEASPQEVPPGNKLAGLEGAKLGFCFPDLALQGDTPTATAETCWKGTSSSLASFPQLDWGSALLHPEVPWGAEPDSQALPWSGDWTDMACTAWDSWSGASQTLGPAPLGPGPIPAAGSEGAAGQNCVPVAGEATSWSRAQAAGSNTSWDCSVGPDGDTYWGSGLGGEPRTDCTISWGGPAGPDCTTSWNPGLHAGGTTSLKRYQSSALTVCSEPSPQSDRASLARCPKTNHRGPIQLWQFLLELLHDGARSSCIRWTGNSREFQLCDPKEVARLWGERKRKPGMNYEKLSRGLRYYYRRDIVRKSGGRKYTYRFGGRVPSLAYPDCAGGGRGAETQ
To be noted: protein: recombinant; tags: N-terminal GST; dsDNA, one strand shown. The essentials:
as §1

In assay [8] the target is T5, ELF3 (Homo sapiens, UniProt P78545 1-371).
T5 sequence: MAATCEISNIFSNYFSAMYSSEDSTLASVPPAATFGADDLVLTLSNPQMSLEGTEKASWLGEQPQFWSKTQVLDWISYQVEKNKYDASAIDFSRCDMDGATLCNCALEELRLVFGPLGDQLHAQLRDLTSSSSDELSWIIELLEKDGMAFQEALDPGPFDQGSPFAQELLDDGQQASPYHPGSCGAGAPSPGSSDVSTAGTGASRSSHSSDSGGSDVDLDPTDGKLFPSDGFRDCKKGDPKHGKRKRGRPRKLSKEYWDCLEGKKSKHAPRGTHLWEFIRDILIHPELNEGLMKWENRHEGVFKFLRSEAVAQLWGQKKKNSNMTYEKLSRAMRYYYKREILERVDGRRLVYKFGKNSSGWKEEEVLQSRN
The settings on record: protein: recombinant; tags: N-terminal GST; dsDNA, one strand shown. The essentials: as §1

Assay [9] addresses CRX (Homo sapiens, UniProt O43186 1-299). The settings on record: protein: recombinant; tags: N-terminal GST; dsDNA, one strand shown. The method, boiled down:
as §1

Assay [10] deals with ETV1 (Homo sapiens, UniProt P50549 1-477). The settings on record: protein: recombinant; tags: N-terminal GST; dsDNA, one strand shown. The method, boiled down: as §1
Sequence of ETV1 (P50549 whole entry): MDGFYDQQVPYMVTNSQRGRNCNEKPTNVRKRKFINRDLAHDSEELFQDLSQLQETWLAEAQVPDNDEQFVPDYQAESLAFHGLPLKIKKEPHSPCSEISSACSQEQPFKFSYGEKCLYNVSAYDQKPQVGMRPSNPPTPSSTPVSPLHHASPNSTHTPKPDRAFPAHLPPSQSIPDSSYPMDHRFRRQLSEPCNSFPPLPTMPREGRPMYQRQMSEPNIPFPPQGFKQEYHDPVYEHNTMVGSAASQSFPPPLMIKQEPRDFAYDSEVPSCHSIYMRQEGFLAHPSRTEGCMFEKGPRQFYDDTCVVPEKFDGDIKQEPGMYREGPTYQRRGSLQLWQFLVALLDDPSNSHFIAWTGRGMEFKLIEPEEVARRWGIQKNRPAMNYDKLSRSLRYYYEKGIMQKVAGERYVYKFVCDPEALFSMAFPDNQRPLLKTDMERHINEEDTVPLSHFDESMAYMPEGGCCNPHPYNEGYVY
In assay [11] the target is T6, ERF (Homo sapiens, UniProt P50548 1-548).
T6 sequence: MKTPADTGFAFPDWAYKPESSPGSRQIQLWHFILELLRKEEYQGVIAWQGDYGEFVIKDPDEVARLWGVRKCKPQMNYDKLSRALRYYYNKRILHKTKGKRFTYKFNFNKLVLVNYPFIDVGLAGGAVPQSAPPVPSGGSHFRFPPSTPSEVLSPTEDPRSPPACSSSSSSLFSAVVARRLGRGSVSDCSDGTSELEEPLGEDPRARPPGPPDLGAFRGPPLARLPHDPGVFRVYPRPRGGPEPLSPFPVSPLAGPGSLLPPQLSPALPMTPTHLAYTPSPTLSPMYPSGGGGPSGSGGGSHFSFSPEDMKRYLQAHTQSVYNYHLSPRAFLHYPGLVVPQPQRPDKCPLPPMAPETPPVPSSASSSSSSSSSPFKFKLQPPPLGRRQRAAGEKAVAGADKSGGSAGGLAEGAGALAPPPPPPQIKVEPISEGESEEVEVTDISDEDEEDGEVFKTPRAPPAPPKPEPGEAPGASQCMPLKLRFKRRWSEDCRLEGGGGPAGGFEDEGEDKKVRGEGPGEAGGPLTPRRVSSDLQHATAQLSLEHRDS
The settings on record: protein: recombinant; tags: N-terminal GST; dsDNA, one strand shown. The method, boiled down:
as §1

Assay [12] addresses T7, ETV3L (Homo sapiens, UniProt Q6ZN32 1-361).
T7 sequence: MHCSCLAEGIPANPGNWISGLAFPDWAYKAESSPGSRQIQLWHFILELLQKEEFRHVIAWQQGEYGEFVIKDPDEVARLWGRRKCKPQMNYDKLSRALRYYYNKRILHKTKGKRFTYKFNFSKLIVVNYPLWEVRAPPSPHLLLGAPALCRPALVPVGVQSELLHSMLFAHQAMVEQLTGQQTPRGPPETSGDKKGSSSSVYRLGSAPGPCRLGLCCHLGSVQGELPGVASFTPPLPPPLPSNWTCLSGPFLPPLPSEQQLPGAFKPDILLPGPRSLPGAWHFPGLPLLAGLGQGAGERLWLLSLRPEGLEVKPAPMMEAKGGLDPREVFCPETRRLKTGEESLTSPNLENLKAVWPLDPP
To be noted: protein: recombinant; tags: N-terminal GST; dsDNA, one strand shown. The method, boiled down:
as §1

The target in assay [13] is T8, ETS2 (Homo sapiens, UniProt P15036 1-469).
T8 sequence: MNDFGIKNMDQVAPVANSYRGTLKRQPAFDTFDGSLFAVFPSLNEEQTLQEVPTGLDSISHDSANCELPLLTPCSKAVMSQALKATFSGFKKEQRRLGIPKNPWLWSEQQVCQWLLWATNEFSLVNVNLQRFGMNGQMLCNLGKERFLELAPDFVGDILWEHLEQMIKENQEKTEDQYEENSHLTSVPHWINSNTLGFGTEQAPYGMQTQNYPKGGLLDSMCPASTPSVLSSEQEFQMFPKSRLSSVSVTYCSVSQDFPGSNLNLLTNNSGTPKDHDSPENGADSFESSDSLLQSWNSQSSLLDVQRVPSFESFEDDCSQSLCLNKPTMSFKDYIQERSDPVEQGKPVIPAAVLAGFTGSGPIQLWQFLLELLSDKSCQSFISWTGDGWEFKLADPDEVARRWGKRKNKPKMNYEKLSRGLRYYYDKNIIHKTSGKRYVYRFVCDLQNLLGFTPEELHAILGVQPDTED
To be noted: protein: recombinant; tags: N-terminal GST; dsDNA, one strand shown. The method, boiled down:
as §1

Assay [14] addresses T9, SPDEF (Homo sapiens, UniProt O95238 1-335).
T9 sequence: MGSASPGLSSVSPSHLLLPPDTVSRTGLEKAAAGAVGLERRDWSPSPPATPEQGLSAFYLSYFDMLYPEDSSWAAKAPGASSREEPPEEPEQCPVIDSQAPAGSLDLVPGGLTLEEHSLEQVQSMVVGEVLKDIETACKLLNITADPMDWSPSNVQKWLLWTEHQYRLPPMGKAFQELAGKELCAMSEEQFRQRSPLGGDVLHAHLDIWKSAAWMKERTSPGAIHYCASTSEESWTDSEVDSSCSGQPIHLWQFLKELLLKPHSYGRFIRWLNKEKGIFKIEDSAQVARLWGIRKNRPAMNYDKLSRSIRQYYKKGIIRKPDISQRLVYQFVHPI
To be noted: protein: recombinant; tags: N-terminal GST; dsDNA, one strand shown. The essentials:
as §1

Assay [15] deals with T10, ETV7 (Homo sapiens, UniProt Q9Y603 1-341).
T10 sequence: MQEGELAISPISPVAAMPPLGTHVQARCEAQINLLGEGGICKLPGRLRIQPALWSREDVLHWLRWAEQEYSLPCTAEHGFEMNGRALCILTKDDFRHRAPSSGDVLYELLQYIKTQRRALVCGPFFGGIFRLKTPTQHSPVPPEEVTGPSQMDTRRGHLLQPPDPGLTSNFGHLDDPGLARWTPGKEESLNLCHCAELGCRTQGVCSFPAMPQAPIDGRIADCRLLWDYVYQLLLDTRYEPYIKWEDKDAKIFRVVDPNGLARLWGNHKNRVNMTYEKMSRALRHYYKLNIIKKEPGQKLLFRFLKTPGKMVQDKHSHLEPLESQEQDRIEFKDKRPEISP
To be noted: protein: recombinant; tags: N-terminal GST; dsDNA, one strand shown. The method, boiled down:
as §1

In assay [16] the target is T11, ELF5 (Homo sapiens, UniProt Q9UKW6-2 1-255).
T11 sequence: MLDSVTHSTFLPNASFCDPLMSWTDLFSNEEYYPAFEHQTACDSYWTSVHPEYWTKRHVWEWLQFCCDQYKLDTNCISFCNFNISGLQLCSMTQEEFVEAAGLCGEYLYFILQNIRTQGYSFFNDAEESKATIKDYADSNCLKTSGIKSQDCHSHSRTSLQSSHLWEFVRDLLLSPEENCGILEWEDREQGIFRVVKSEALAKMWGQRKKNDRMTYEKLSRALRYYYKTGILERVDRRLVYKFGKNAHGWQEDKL
The settings on record: protein: recombinant; tags: N-terminal GST; dsDNA, one strand shown. The method, boiled down: as §1

In assay [17] the target is T12, ETV3 (Homo sapiens, UniProt P41162-2 1-143).
T12 sequence: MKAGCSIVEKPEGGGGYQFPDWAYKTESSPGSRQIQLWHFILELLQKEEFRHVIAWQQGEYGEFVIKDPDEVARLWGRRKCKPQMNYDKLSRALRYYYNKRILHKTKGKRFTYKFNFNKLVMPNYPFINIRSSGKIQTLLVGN
To be noted: protein: recombinant; tags: N-terminal GST; dsDNA, one strand shown. The essentials: as §1

For assay [18], the target named is ETV6 (Homo sapiens, UniProt P41212 1-452). To be noted: protein: recombinant; tags: N-terminal GST; dsDNA, one strand shown. The method, boiled down: as §1
Sequence of ETV6 (P41212 whole entry): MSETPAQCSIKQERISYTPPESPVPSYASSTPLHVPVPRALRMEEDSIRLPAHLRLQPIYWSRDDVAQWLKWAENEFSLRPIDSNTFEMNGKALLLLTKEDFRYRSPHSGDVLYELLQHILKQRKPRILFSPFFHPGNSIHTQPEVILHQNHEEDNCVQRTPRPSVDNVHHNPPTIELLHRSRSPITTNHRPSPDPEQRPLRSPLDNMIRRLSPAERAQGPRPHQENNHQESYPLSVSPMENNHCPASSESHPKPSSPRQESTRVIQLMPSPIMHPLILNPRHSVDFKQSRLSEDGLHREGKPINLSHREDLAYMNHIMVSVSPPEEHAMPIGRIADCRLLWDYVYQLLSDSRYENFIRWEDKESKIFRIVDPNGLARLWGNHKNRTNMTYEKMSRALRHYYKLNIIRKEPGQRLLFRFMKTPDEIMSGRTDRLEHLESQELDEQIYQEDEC

Sequence of CRX (O43186 whole entry): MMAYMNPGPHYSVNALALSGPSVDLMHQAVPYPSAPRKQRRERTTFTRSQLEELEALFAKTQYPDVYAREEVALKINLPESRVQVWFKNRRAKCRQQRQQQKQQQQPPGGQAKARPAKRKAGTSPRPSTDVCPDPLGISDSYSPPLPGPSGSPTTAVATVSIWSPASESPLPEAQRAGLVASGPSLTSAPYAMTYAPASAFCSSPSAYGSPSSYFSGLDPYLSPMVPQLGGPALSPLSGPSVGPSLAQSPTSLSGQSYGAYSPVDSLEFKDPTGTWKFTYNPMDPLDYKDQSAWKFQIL
Sequence of ETV5 (P41161 whole entry): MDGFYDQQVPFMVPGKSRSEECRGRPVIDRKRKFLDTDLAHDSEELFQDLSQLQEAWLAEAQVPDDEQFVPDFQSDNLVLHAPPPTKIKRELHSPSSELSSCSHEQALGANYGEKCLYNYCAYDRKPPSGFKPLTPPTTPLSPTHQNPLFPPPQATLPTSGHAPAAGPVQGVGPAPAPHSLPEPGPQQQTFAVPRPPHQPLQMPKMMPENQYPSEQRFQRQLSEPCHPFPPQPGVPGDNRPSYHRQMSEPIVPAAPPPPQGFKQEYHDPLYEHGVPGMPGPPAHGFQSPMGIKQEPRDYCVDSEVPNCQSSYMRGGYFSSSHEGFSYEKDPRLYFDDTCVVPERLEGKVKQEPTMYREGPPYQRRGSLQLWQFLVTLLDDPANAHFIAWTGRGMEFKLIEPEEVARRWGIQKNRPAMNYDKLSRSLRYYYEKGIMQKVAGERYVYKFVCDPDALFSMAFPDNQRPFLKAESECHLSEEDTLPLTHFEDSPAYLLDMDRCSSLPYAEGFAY
Sequence of HSF1 (Q00613 whole entry): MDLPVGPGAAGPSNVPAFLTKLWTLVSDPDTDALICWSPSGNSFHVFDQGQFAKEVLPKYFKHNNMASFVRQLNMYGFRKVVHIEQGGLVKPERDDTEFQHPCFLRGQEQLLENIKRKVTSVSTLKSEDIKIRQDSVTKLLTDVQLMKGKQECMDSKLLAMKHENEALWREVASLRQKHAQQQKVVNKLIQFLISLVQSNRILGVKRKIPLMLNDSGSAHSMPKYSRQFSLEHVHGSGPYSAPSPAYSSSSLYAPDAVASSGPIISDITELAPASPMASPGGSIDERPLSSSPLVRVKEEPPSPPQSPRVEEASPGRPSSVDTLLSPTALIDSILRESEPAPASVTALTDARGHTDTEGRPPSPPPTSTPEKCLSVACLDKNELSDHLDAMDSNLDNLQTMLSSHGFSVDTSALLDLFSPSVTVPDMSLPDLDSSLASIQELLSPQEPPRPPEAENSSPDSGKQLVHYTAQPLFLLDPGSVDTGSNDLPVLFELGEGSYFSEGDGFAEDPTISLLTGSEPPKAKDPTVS

In the case of ATTTCG, the binding signal in assay [1] was 1.25 fold enrichment (6-mer frequency, TF over GST control); in assay [2], 1.26 fold enrichment (6-mer frequency, TF over GST control); in assay [3], 1.63 fold enrichment (6-mer frequency, TF over GST control); in [4], 1.26 fold enrichment (6-mer frequency, TF over GST control); in assay [5], 1.29 fold enrichment (6-mer frequency, TF over GST control); in assay [6] it was 1.49 fold enrichment (6-mer frequency, TF over GST control). Besides, the binding signal was 1.22 fold enrichment (6-mer frequency, TF over GST control) in assay [7]; 1.2 fold enrichment (6-mer frequency, TF over GST control) in assay [8]; 1.45 fold enrichment (6-mer frequency, TF over GST control) in assay [9]; 1.34 fold enrichment (6-mer frequency, TF over GST control) in assay [10]; 1.2 fold enrichment (6-mer frequency, TF over GST control) in assay [11]; 1.31 fold enrichment (6-mer frequency, TF over GST control) in [12]. The binding signal in assay [13] was 1.3 fold enrichment (6-mer frequency, TF over GST control); in assay [14] it was 1.27 fold enrichment (6-mer frequency, TF over GST control); in assay [15], 1.26 fold enrichment (6-mer frequency, TF over GST control); in assay [16], 1.27 fold enrichment (6-mer frequency, TF over GST control); in assay [17] it was 1.27 fold enrichment (6-mer frequency, TF over GST control); in [18] it was 1.35 fold enrichment (6-mer frequency, TF over GST control).
